Results on 22 compounds are retold here after PubChem BioAssay (NCATS).

Inconclusive results are not listed. Active and inactive are the calls of the source. Calls come from the whole dose curve; as a rule, active = well fitted cell-killing curve with a large enough effect; inconclusive = small, poorly fitted or top-dose-only effect; inactive = flat fitted curve, though single readings scatter.

The assay is described as follows: Cell Viability - LYMP2-006 (AID 978). Note: nearly all actives have a fitted effect of over 60% in size. To be noted: LYMP2-006 lymphoblastoid cell viability, qHTS; series mostly up to 92.2 µM. The source says:
NIH Chemical Genomics Center [NCGC]
NIH Molecular Libraries Screening Centers Network [MLSCN]
National Institutes of Environmental Health Sciences [NIEHS]
National Toxicology Program [NTP]
We have developed a 1536-well cell-based assay for quantitative high throughput screening (qHTS) against a number of cell lines to determine in vitro cytotoxicity of small molecules. This particular assay uses a human lymphoblastoid cell line (LYMP2-006) purchased from Coriell Institute for Medical Research.
NCGC Assay Protocol Summary:
The CellTiter-Glo luminescent cell viability assay (Promega) is a homogeneous method to measure the number of viable cells in culture. The end point readout of this assay is based on quantitation of intracellular ATP, an indicator of metabolic activity, using the luciferase reaction. Luciferase catalyzes the oxidation of beetle Luciferin to oxyluciferin and light in the presence of ATP. The luminescent signal is proportional to amount of ATP present.
Using the CellTiter-Glo luminescent cell viability assay, the amount of cellular ATP was measured in the lymphoblastoid cell line with complete culture medium following compound treatment for 24 hours. The assay was performed in opaque white Kalypsys 1536-well plates. In the screen, tetraoctylammonium bromide was used as positive control. Library compounds were measured for their ability to cause acute toxicity in the cell line, as reflected by a decrease in intracellular ATP levels, in a concentration-dependent manner. […] AC50 values were determined from concentration-response data modeled with the standard Hill equation.
qHTS protocol for CellTiter Glo lymphoblastoid cellular assay
[Step] [Parameter] [Value] [Description]
1. Reagent; 5 uL; 2500 lymphoblastoid cells/well
2. Time; 5 hr; 37 C incubation
4. Controls; 23 nL; Tetraoctylammonium bromide 6.4pM to 92 uM
5. Time; 24 hr; 37 C incubation
6. Reagent; 5 uL; CellTiter Glo reagent
7. Time; 30 min; Room Temperature
8. Detection; Luminescence; Viewlux plate reader
Keywords: cell viability, cytotoxicity, lymphoblastoid cell line, luminescence, NTPHTS, NTPHTS_NCGC, NIEHS, DSSTox, MLSMR, MLSCN, NIH Roadmap, qHTS, NCGC
Consider `CCN(CC)C(=O)c1cccc(C)c1`, for which the call was inactive.

On to `CC(=O)Nc1ccc(C(=O)O)cc1`, for which the result was inactive.

Take `CCCCOC(=O)c1ccc(N)cc1`: the compound was classed as inactive. Consider `C=CCNC(N)=S`, for which the outcome was inactive. With `CC(=O)OCC(COC(C)=O)OC(C)=O`, the compound was called inactive.

Turning to `Cc1cc(C)nc(NS(=O)(=O)c2ccc(N)cc2)n1`, the compound was classed as inactive. The value for `CCCC(O)C(CC)CO` (configuration not stated) was “inactive”. For `CC(=O)Nc1ccccc1`, the compound was classed as inactive. As for `COc1ccc(O)cc1`, the entry is “inactive”; as for `Cc1cc(=O)[nH]c(=S)[nH]1`, “inactive”; as for `Cc1c(N(C)C)c(=O)n(-c2ccccc2)n1C`, “inactive”. With `CC1CC(OC(=O)c2ccccc2O)CC(C)(C)C1` (configuration not stated), the result was inactive. Regarding `O=C(c1ccccc1)C(O)c1ccccc1` (configuration not stated), the call was inactive. As for `O=C1c2cccc(O)c2C(=O)c2c(O)cccc21`, the outcome was inactive.

Turning to `CC(=O)NS(=O)(=O)c1ccc(N)cc1`, the outcome was inactive. As for `O=C1C(c2[nH]c3ccccc3c2O)=Nc2ccccc21`, the entry is “inactive”; as for `FC(F)(F)C(Cl)Br` (configuration not stated), “inactive”. As for `Nc1ccc(S(=O)(=O)c2ccc(N)cc2)cc1`, the entry is “inactive”; as for `CCCCCC(N)=O`, “inactive”; as for `CC(=O)Nc1cccc(O)c1`, “inactive”. In the case of `O=C(O)CCCCC1CCSS1` (configuration not stated), the outcome was inactive. With `CCCCCCCC(=O)OCC(COC(=O)CCCCCCC)OC(=O)CCCCCCC`, the compound was called inactive.
